Bioassay records deposited in PubChem BioAssay by National Center for Advancing Translational Sciences (NCATS).
Sfp PPTase inh – Sfp phosphopantetheinyl transferase inhibition | Biochemical Sfp PPTase activity, qHTS | Potency, µM, hits mostly inhibitors | actives 3.5% (n = 310,000) | AID 1490;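 further: the enzyme is Sfp with the accession as filed and its product quenches rhodamine fluorescence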
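Sfp 15 nM + cpd, 15 min RT; start w/ rhodamine-CoA 5 uM, BHQ-2-YbbR 12.5 uM (final); 50 mM Hepes pH 7.6, 10 mM MgCl2, 0.01% NP-40, 0.01% BSA; read 525/598 nm at 0 and 30 min.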
TCR activator – T cell receptor activation; Potency, µM (series often up to 9.22 µM), usual class: activators; 330,000 tested, under 10 active; AID 504894; primary human leukocytes, anti-CD3, IL-2 HTRF, 48 h
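Activity was scored as IL-2 release from primary human leukocytes given only a TCR signal (a-CD3 beads) plus compound for 48 hr. Detection used a two-antibody HTRF format read at 665nm.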
ClpP mod – qHTS Assay for Activators of ClpP. purified B. subtilis ClpP, FRET peptide cleavage, 20 min. actives 1.9% (n = 340,000). Potency, µM (series often up to 57.5 µM). ATP-dependent Clp protease proteolytic subunit (Bacillus subtilis (strain 168)), P80244; active means well fitted falling curve with a large enough effect; inconclusive means small, poorly fitted or top-dose-only effect; inactive means no such curve, though single readings can be large or run the other way; further: the source files actives as falling curves though it sought activators and does not explain the sign; nearly all actives have a fitted effect of over 65% in size
Target sequence (P80244 whole entry, looked up): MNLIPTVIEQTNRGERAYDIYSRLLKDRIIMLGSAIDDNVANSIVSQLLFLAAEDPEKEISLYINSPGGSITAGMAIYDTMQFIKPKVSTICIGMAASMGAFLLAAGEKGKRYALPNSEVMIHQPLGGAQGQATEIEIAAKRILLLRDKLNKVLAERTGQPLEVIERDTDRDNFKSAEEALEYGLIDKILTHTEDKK
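FRET quenching reversal measured ClpP activation: 10 microg/mL B. subtilis ClpP at pH 8 with the FRET-FV decapeptide, read at 430 nm after 320 nm excitation. The 20-min minus 0-min signal was scaled between DMSO/no-enzyme wells and ADEP (5.8 microM final).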
uPA generation – cell surface uPA generation inhibition; cell surface uPA generation assay, qHTS; actives 0.31% (n = 330,000); Potency, µM (titrated, usually from 38.3 µM), usual class: inhibitors; active means well fitted inhibition curve with a large enough effect; inconclusive means small, poorly fitted or top-dose-only effect; inactive means no such curve, though single readings can be large or run the other way; tested in mouse RAW 264.7 cells; further: nearly all actives have a fitted effect of over 55% in size
Numbers stand for hits. Hits are enriched below; roughly 4.2% of the tested compounds scored in any of these assays. Unless noted, the call rests on the fitted dose curve; in most records, active means well fitted curve in the direction sought with a large enough effect; inconclusive means small, poorly fitted or top-dose-only effect, or another doubt; inactive means no such curve, though single readings can be large; an effect the other way counts as inactive or inconclusive.

Results for CC1(C(=O)NCCCN2CCCC2=O)CCN1CCc1ccccc1 (configuration not stated) ?
ClpP mod: inactive

How did O=C(O)[C@@H]1CSCN1 do in these assays?
Sfp PPTase inh: 56µM

What do the screens show for `COc1cccc(NC(=O)c2oc3ccc(S(=O)(=O)N(C)C4CCCCC4)cc3c2C)c1`?
ClpP mod: 25µM

Results for Cc1ccc(S(=O)(=O)c2nnn3c2nc(NCc2ccc(F)cc2)c2sccc23)cc1C ?
ClpP mod: 28µM

How did COc1ccc(CNc2ccnc(-c3ccccc3Cl)n2)c(OC)c1 do in these assays?
Sfp PPTase inh: inactive

What do the screens show for `Cc1nc2c3cc(F)ccc3n(Cc3ccc(F)cc3)c2s1`?
Sfp PPTase inh: inconclusive; TCR activator: inactive; ClpP mod: inactive; uPA generation: 3.55µM

Results for CC(C)C(=O)Nc1nc2c(ncn2[C@H]2CC(O)[C@@H](CO)O2)c(=O)[nH]1 (some centres not stated) ?
ClpP mod: inactive

Results for CCOCCCNC(=O)c1cc2c(s1)-c1ccccc1SC2 ?
Sfp PPTase inh: 79µM; TCR activator: inactive; ClpP mod: inactive; uPA generation: inactive

How did O=[N+]([O-])c1ccc(C[n+]2cccc3ccc4cccnc4c32)cc1 do in these assays?
Sfp PPTase inh: 14µM; TCR activator: inactive; uPA generation: inactive

What do the screens show for `CN(CC#CC1(O)c2ccccc2-c2ccccc21)Cc1ccccc1`?
Sfp PPTase inh: 45µM; TCR activator: inactive; ClpP mod: inactive; uPA generation: inactive

How did CC1CCCCC12NC(=S)N(c1ccccc1)N2 (configuration not stated) do in these assays?
Sfp PPTase inh: 18µM; TCR activator: inactive; uPA generation: inactive

What do the screens show for `CN1C(=O)C(c2cn(C)c3ccccc23)(c2cn(C)c3ccccc23)c2cc(Br)ccc21`?
ClpP mod: inactive

What do the screens show for `Clc1ccc(N2CCN(Cc3ccco3)CC2)cc1`?
Sfp PPTase inh: inactive; ClpP mod: inactive; uPA generation: inactive

How did CC(C)c1ccc(CN2CCC(C(=O)NCc3cccnc3)CC2)cc1 do in these assays?
Sfp PPTase inh: 79µM; TCR activator: inactive; ClpP mod: inactive; uPA generation: inactive

How did COc1ccc(Cl)cc1Nc1ncnc2sc(C)c(S(=O)(=O)N3CCC(C)CC3)c12 do in these assays?
Sfp PPTase inh: inactive; TCR activator: inactive; ClpP mod: 32µM; uPA generation: inactive

What do the screens show for `Cc1cc(C)c2cc(C)c(SCC(=O)NCc3ccco3)nc2c1`?
Sfp PPTase inh: inactive; TCR activator: inactive; ClpP mod: inactive; uPA generation: inconclusive

What do the screens show for `CCn1ncc(C2C(C(=O)Nc3ccc(C)cn3)=C(C)NC3=C2C(=O)CCC3)c1C` (configuration not stated)?
Sfp PPTase inh: inactive; TCR activator: inactive; ClpP mod: inactive; uPA generation: inactive

How did CCCCCOC(=O)Cc1c(O)c2ccccc2[nH]c1=O do in these assays?
Sfp PPTase inh: inactive; TCR activator: inactive; ClpP mod: 15.8µM; uPA generation: inactive

How did CN1CCN(C(c2ccc(F)cc2)c2ccc3cccnc3c2O)CC1 (configuration not stated) do in these assays?
TCR activator: inactive; ClpP mod: inactive; uPA generation: inactive

Results for Cc1ccc(CNC(=O)CN2C(=O)C3CCCCN3c3ccc(C(=O)N4CCCC4)cc32)cc1 (configuration not stated) ?
ClpP mod: inactive

Results for CCn1c(=O)c2cc(C(=O)NCCCOC)sc2c2ccccc21 ?
Sfp PPTase inh: inactive; TCR activator: inactive; ClpP mod: inactive; uPA generation: 5.62µM

How did Cc1ccc(S(=O)(=O)NNc2ccccc2)c(C)c1 do in these assays?
Sfp PPTase inh: 18µM; TCR activator: inactive; ClpP mod: inactive; uPA generation: inactive

How did CC1=NOC(=O)/C1=C/c1ccc(O)c(Br)c1 do in these assays?
Sfp PPTase inh: inactive; TCR activator: inactive; uPA generation: inactive

Results for CCCN1CNc2c(c(=O)[nH]c(=S)n2CCc2ccc(OC)c(OC)c2)C1 ?
Sfp PPTase inh: inactive; TCR activator: inactive; ClpP mod: inactive; uPA generation: inactive

Results for CCOCCCNC(=S)NCCNc1nc2c(C)cccc2cc1C#N ?
Sfp PPTase inh: 50µM; ClpP mod: inactive; uPA generation: inactive

What do the screens show for `CCOC(=O)CCC(NC(=O)c1cncc(O)c1)C(=O)OCC` (configuration not stated)?
Sfp PPTase inh: inactive; TCR activator: inactive; ClpP mod: 28µM; uPA generation: inactive

What do the screens show for `Cc1cccc(C)c1-c1ccc(CN2C(CC(C)C)C(=O)N(Cc3cn(CCO)nn3)CCS2(=O)=O)cc1` (configuration not stated)?
TCR activator: inactive; ClpP mod: inactive; uPA generation: inconclusive

What do the screens show for `CCCc1ccc(-c2cc(C(=O)NCCc3ccc(S(N)(=O)=O)cc3)c3ccccc3n2)cc1`?
Sfp PPTase inh: inconclusive; ClpP mod: 32µM

What do the screens show for `CCC(=O)Nc1ccc(-c2cc(-c3ccccc3)nc(-c3ccc(NC(=O)CC)cc3)n2)cc1`?
Sfp PPTase inh: inactive; ClpP mod: inconclusive; uPA generation: inactive

How did CCC(Sc1nc2n[nH]c(C)c2c(=N)n1-c1ccc(Br)cc1)C(=O)N(CC)CC (configuration not stated) do in these assays?
ClpP mod: inactive

Results for Cc1ccc2[nH]cc(CCNC(=O)/C=C/c3ccco3)c2c1 ?
Sfp PPTase inh: inactive; TCR activator: inactive; ClpP mod: inactive; uPA generation: inconclusive

How did O=C1C2CC=CCC2C(=O)N1Cc1ccccc1 (configuration not stated) do in these assays?
Sfp PPTase inh: inactive; TCR activator: inactive; ClpP mod: inactive; uPA generation: inactive

How did CC(=Nc1ccc(Br)cc1)c1sc2ccccc2c1O do in these assays?
Sfp PPTase inh: 32µM; TCR activator: inactive; ClpP mod: inactive; uPA generation: inconclusive

What do the screens show for `O=C(NCc1ccco1)c1ccc(Oc2ccccc2)cc1`?
Sfp PPTase inh: 79µM; TCR activator: inactive; ClpP mod: inactive; uPA generation: inactive

How did COc1ccc(S(=O)NC2CCCCC2)c(OC)c1C (configuration not stated) do in these assays?
Sfp PPTase inh: 50µM; TCR activator: inactive; ClpP mod: inactive; uPA generation: inactive

Results for O=C(NC1CCCc2ccccc21)c1cc(S(=O)(=O)N2CCOCC2)ccc1F (configuration not stated) ?
Sfp PPTase inh: inactive; TCR activator: inactive; ClpP mod: inactive; uPA generation: inactive

How did Cc1c(O)ccc2c(CC(=O)N[C@@H](Cc3ccccc3)C(=O)O)cc(=O)oc12 do in these assays?
Sfp PPTase inh: inactive; TCR activator: inactive; ClpP mod: inactive; uPA generation: inactive

How did COc1ccc(-c2nc3nc(C)cc(C)n3n2)cc1 do in these assays?
Sfp PPTase inh: inactive; TCR activator: inactive; ClpP mod: 16µM; uPA generation: inactive

What do the screens show for `O=C(CNC(=O)c1cccc(F)c1)N/N=C/c1ccc([N+](=O)[O-])s1`?
Sfp PPTase inh: inactive; TCR activator: inactive; ClpP mod: inactive; uPA generation: 10µM

How did CCCn1c(SCC(=O)Nc2ccccc2N2CCCCC2)nc2c1c(=O)n(C)c(=O)n2C do in these assays?
Sfp PPTase inh: 35µM; TCR activator: inactive; ClpP mod: inactive; uPA generation: inactive

Results for Cc1ccc(C(=O)CSc2nnc(N)s2)c(C)c1 ?
Sfp PPTase inh: inactive; TCR activator: inactive; ClpP mod: inactive; uPA generation: inactive
